Screening data (PubChem BioAssay)
TRHR enhancer: allosteric enhancers of human TRH receptor; hit rate 0.66% among 360,000; enhancement, % at 2 µM; TRHR cells, fluo-8 calcium fluorescence, EC20 TRH enhancement; AID 493056; P34981; in the data active = enhancement above about 30%
Target sequence (P34981 whole entry, looked up): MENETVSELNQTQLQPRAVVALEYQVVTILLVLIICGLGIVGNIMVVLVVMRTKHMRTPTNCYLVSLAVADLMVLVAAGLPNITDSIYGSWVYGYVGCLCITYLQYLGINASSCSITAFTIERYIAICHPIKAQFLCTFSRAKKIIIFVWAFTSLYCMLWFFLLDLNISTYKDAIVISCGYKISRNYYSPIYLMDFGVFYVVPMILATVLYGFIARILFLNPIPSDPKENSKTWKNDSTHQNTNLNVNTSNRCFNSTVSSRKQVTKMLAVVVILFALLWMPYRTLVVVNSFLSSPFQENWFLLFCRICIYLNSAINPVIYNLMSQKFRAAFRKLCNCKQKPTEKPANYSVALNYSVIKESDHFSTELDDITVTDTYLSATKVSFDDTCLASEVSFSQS
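Enhancer read-out: after compound pinning and an initial kinetic agonist-mode read, an EC20 of TRH (10 nM final) was injected and fluo-8 calcium signal (Ex 480/Em 530) followed at 1 s/cycle for 100 cycles in TRHR-expressing cells.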
TRPML1 agonist: agonists of human TRPML1 channel | activation, % (test concentration not listed) | hit rate 0.12% among 410,000 | Q9GZU1 | TRPML1-expressing cells, Ca2+ dye fluorescence, FDSS; in the data active = activation above about 50%; inconclusive = mostly about 30% to 49%
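Calcium fluorescence on an FDSS kinetic reader gave the read-out. Tet-induced TRPML1-DL cells were plated overnight, dye-loaded (Ca8 with quencher, 45-90 min, room temperature, dark), then read 110 s after compound addition, and again 110 s after 4uM final 54-4 (EC80).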
TRPML1 blocker: human mucolipin-1 channel inhibition; Q9GZU1; TRPML1-inducible cells, Ca2+ dye fluorescence, FDSS; active compounds read low; inhibition of EC80 agonist-evoked calcium signal; activity change, negative = inhibition, % (no concentration beside the values); hit rate 0.02% among 390,000; AID 624415; in the data active = activity change below about -50%; inconclusive = between about -30% and that limit;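 also: stimulus is agonist 54-4 at its EC80 concentration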
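TRPML1-DL cells, Tet-induced overnight (~16 h, 37 °C) at 1,500 cells/well, were loaded with Ca8 no-wash dye plus quencher for 45-90 min at room temperature. Compounds were pinned during FDSS kinetic reading; agonist 54-4 at EC80 (4 uM final) then added.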
TRHR ag: activates the human TRH receptor; P34981; TRHR cells, calcium flux fluo-8, FDSS agonist mode; activation, % at 2 µM; hit rate 0.18% among 360,000; in the data active = activation above about 30%
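TRHR-expressing cells, plated overnight in medium with 10% serum, were loaded with fluo-8 calcium dye at room temperature. After a 10 s baseline, library compound was pin-added and calcium release was recorded kinetically (ex 480/em 530) as agonist response.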
Numbers stand for hits; 0 = inactive; ? = inconclusive; - = not tested or not shown; ! = a repeat was not active. In the library only some 0.81% were active in any assay of this set; here they are far more common.

SMILES | TRHR enhancer | TRPML1 agonist | TRPML1 blocker | TRHR ag
CCOC(=O)C1CCN(C(=O)c2ccc(N3CCCC3=O)cc2)CC1 | 34 | 0 | 0 | 0
COc1ccc(C(=O)NCC(=O)N2CCN(c3ccccc3)CC2)cc1 | 0 | 0 | 0 | 0
Fc1cccc(Cl)c1-c1nnc2ccc3ccccc3n12 | 0 | 0 | 0 | 0
Cc1cc(/C=C2\C(=N)N3N=C(c4ccco4)SC3=NC2=O)c(C)n1Cc1ccccc1 | 0 | 0 | 0 | 0
CC1(C)S[C@@H]2[C@H](NC(=O)COc3ccccc3)C(=O)N2[C@@H]1C(=O)OCc1cccc2cccnc12 | - | 0 | - | -
O=c1c2cccc3c(N4CCOCC4)ccc(c32)c2nc3ccccc3n12 | 0 | - | - | 51
COc1ccc(Cl)cc1NC(=S)N1CCN(c2ccccn2)CC1 | 32 | 0 | 0 | 0
CN(C)c1ccc(/C=C/c2ccnc3ccccc23)cc1O | - | 0 | - | -
CCCn1c(=N)n(CC(=O)C(C)(C)C)c2ccccc21 | 31 | 0 | 0 | 0
CCn1c(C(=O)N2CCCC(C(=O)N3CCN(c4ccccc4)CC3)C2)cc2sccc21 (stereo not given) | 0 | 61 | ? | 0
CC(=O)Oc1ccc(C(=O)Nc2ccc(S(=O)(=O)N3CCOCC3)cc2)cc1 | 40.7 | 0 | 0 | 0
CC(C)(C)c1ccc(C(=O)NCCC(=O)N2CCCC2)cc1 | 0 | 0 | 0 | 0
CC(C)N(Cc1cnn(C)c1)Cc1nc(COc2ccccc2)no1 | 0 | 0 | 0 | 0
CCOc1ccc(CCNC(=O)CS(=O)(=O)Cc2nc(-c3ccc(OC)cc3)oc2C)cc1 | 40.1! | 0 | 0 | 0
Oc1ccc2nnc3c(Br)cnn3c2c1 | 0 | 87 | 0 | 52
CCOc1ccccc1-n1c(=S)sc2c(=O)n(-c3ccc(C)cc3)c(=S)[nH]c21 | 0 | 66 | ? | 0
CCCCCn1ncc2c3sc(C)cc3n(C)c2c1=O | 0 | - | - | 0
CCc1cccc2c(C(O)(c3c[nH]c4c(CC)cccc34)c3c[nH]c4c(CC)cccc34)c[nH]c12 | - | 0 | - | -
CN(Cc1ccccc1)C(=S)NC(=O)c1ccccc1 | 30.8 | 0 | 0 | 0
CC(=O)c1ccc2c3c(cccc13)C(=O)N(c1c(C)nn(C)c1C)C2=O | 0 | 0 | 0 | 0
O=C(Cn1cncn1)N/N=C/c1ccccc1Cl | 32 | 0 | 0 | 0
CCOC(=O)N1CCN(C(=O)CNS(=O)(=O)c2c(C)cc(C)cc2C)CC1 | 33 | 0 | 0 | 0
CCc1c(-c2ccccc2)nc2nc(C)c(C)nn12 | 37 | 0 | 0 | 0
Nc1c(Cl)cc(C=O)cc1Cl | - | 0 | - | -
Clc1ccc2nc3c4ccccc4cnn3c2c1 | 0 | 0 | 0 | 0
SMILES | TRHR enhancer | TRPML1 agonist | TRPML1 blocker | TRHR ag
CC(=O)N1CCc2c(sc3c2c(=O)n(-c2ccccc2C)c(=O)n3CC(=O)Nc2ccccc2)C1 | 48.4 | 0 | 0 | 0
C(=C\c1c[nH]c2ccccc12)/c1ccc2ccccc2n1 | - | 0 | - | -
N#CN=c1snc(-c2ccccc2)n1-c1ccc(Cl)cc1 | - | 0 | - | -
O=C(Nc1ccc(S(=O)(=O)N2CCOCC2)cc1)c1ccc(S(=O)(=O)N2CCOCC2)cc1 | 0 | 0 | 0 | 0
Cc1cc2c(s1)c1cnn(Cc3ccc(C)c(F)c3)c(=O)c1n2C | 0 | - | - | 0
Cc1ccc(S(=O)(=O)N2CCN(c3nc(-c4cncnc4)nc4ccccc34)CC2)cc1 | - | 0 | - | -
CCC(CC)C(=O)N1CCN(Cc2nc3ccccc3c(=O)[nH]2)CC1 | 31.7 | 0 | 0 | 0
C1=CN2CC=Cc3cc(/C=C/c4ccnc5ccccc45)cc(c32)C1 | - | 0 | - | -
Cc1cccc(C)c1N1CCN(C(c2cc3ccccc3o2)c2nnnn2C(C)(C)C)CC1 (stereo not given) | - | 54 | - | -
Cc1cc(C)n(-c2nc(SCCN(C)C)c3c4c(sc3n2)CCCC4)n1 | 38 | 0 | 0 | 0
COc1ccc(C(=O)NCc2c(C)oc(C)c2C(=O)O)cc1 | 39 | 0 | 0 | 0
O=C(COc1ccccc1C(=O)Nc1ccccc1)Nc1ccc(-c2ccccc2)cc1 | - | 0 | - | -
COc1ccc(Cl)cc1NC(=O)CN(C)C(=O)c1ccc(N2CCCCCC2)c([N+](=O)[O-])c1 | 0 | 0 | 0 | 0
CCCN1C(=O)/C(=C/c2c(N3CCNC(=O)C3CC(=O)OC)nc3c(C)cccn3c2=O)SC1=S (stereo not given) | 0 | - | - | 75.7
CC(=O)c1ccc(S(=O)(=O)Nc2ccc(-c3ccc(N4CCCCC4)nn3)cc2)cc1 | 31 | 0 | 0 | 0
N#Cc1c(C(F)(F)F)cc(-c2cccs2)nc1SCC(=O)Nc1cccc(Br)c1 | 0 | 0 | 0 | 30
CC(C)NC(=O)CCCc1c[nH]c2ccccc12 | 33 | 0 | 0 | 0
COc1ccc2cc(C(=O)N/N=C/c3sc4ccccc4c3O)ccc2c1 | 0 | ? | 0 | 33
COC(=O)c1c(C)sc(-c2c(-c3ccc(F)cc3)[nH]c3[nH]c(=O)[nH]c(=O)c23)c1O | 0 | 0 | 0 | 56
Cc1c(C(=O)Nc2ccc3nc(N4CCOCC4)sc3c2)oc2ccccc12 | 0 | 55 | 0 | 0
COc1ccc(-c2nc3cccc(C)n3c2Nc2ccc(C)cc2)cc1 | - | 0 | - | -
CCC(=O)NC(c1cccc(C)c1)c1cc(Cl)c2cccnc2c1O (stereo not given) | 0 | - | - | 0
O=S(=O)(c1ccc2c(c1)OCCO2)N1CCN(S(=O)(=O)c2ccc(F)cc2F)CC1 | 0 | - | - | 0
C=Cc1cc(F)c(S(=O)(=O)N2CCN(S(=O)(=O)c3ccc4c(c3)OCCO4)CC2)cc1F | 0 | - | - | 0
COC(=O)c1ccccc1NC(=O)c1nc(-c2ccc(Cl)cc2)n2c1CCCCC2 | 34.8 | 0 | 0 | 0
SMILES | TRHR enhancer | TRPML1 agonist | TRPML1 blocker | TRHR ag
COc1cc(OC)c(NC(=O)CSc2cc(=O)n(C)c3ccc(Cl)cc23)cc1Cl | 40 | 0 | 0 | 0
CCCCCC(C(=O)O)C(C)CC(=O)NC1CCCCC1 (stereo not given) | 38 | 0 | 0 | 0
O=c1[nH]c2c(-c3nc(-c4ccc(Cl)cc4)cs3)c(O)cn2c2ccccc12 | - | 0 | - | -
CCCCCOc1ccc(C(=O)OCC(=O)Nc2cc(C)on2)cc1 | 31 | 0 | 0 | 0
N#C/C(=C/c1ccc(O)cc1)c1nc(-c2ccc(-c3ccccc3)cc2)cs1 | 43.3 | 0 | 0 | 0
CC(NS(C)(=O)=O)C(c1cccs1)N1CCN(c2ccccc2F)CC1 (stereo not given) | - | 0 | 0 | -
CC1CCCCN1S(=O)(=O)c1ccc(C(=O)N2CCOCC2)cc1 (stereo not given) | 33.0 | 0 | 0 | 0
COC(=O)c1ccc(Cl)cc1N(Cc1c(F)cccc1Cl)S(C)(=O)=O | 0 | 108 | 0 | 0
Cc1nnc2n(c1=O)C(CS(=O)(=O)c1ccc3ccccc3c1)CS2 (stereo not given) | 33 | 0 | 0 | 0
Cc1cccc(NC(=O)CCN2CC(C)OC(C)C2)c1 (stereo not given) | 35.5 | 0 | 0 | 0
CCc1cc2c(COC(=O)c3c(C)noc3C)cc(=O)oc2cc1O | 33 | 0 | 0 | 0
Cc1cccc(NC(=O)c2ccc(CN3CC(=O)N4CCCCC4C3=O)cc2)c1C (stereo not given) | 45 | 0 | 0 | 0
CC(C)(C)c1ccc(C(=O)NCCC(=O)N2CCN(c3ncccn3)CC2)cc1 | 0 | 69.2 | 0 | 0
CC(=O)c1ccc(S(=O)(=O)Nc2ccc(-c3ccc(N4CCCCCC4)nn3)cc2)cc1 | 0 | 0 | 0 | 0
Cc1cc2c(s1)c1cnn(Cc3ccccc3F)c(=O)c1n2C(C)C | 0 | - | - | 0
